# GPT2 inhibitor – GPT2 alanine aminotransferase inhibition; Q8TD30; Recombinant GPT2, coupled pyruvate oxidase/HRP Amplex Red fluorescence; Potency, µM (titrated, usually from 57.7 µM), most hits filed as inhibitors; 0.25% of 100,000 active; AID 1671188; note: nearly all actives have a fitted effect of over 60% in size
#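 GPT2 10ng/uL, a-KG 250uM, L-Ala 2mM, HEPES pH7.5 + 0.0001% Tween; 30 min RT. Then Amplex mix (PO/HRP/ThPP), 30 min RT dark, fluorescence. AOA 50uM used as positive control.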
# HEK cytotox – HEK 293 cell cytotoxicity; HEK 293 viability, ATP luminescence (CellTiter-Glo), 48-72 h; AID 1345083; Potency, µM (series often up to 115 µM), usual class: inhibitors; 6.6% of 94,000 active; note: nearly all actives have a fitted effect of over 60% in size
#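 ATP-coupled CellTiter-Glo luminescence served as viability read-out, recorded 10 min after reagent addition at room temperature. HEK 293 cells, 250 cells/well, had been incubated with pintool-transferred compound for 48 or 72 hr at 37 degree Celsius.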
# FLuc inh – blocks purified firefly luciferase enzyme activity; 2.5% of 76,000 active; P08659; purified P. pyralis luciferase, luminescence, biochemical; AID 1347043; Potency, µM (titrated, usually from 115 µM), usual class: inhibitors; note: nearly all actives have a fitted effect of over 65% in size
#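 Cell-free enzyme assay, 10nM P. pyralis luciferase, luciferin and ATP each at 10uM. Inhibition profiled over a 6-point titration, read as luminescence.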
# 3T3 cytotox – cytotoxic compounds in NIH 3T3 cells; NIH 3T3 viability, CellTiter-Glo ATP luminescence, 48-72 h; Potency, µM (top dose mostly 96.7 µM), most hits filed as inhibitors; 4.3% of 94,000 active; AID 1345082; note: nearly all actives have a fitted effect of over 55% in size
#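 NIH 3T3 cells at 400 cells/well received 23 nL of compound by pintool and were incubated 48 or 72 h at 37 °C. Viability was read as ATP-coupled CellTiter-Glo luminescence.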
# hNpr1 antagonist – blocks ANP-stimulated signaling of human Npr1 receptor. HEK293 hNpr1 GloSensor cGMP, ANP-stimulated luminescence. Potency, µM (doses to about 46.3 µM), usual class: inhibitors. 1.6% of 76,000 active. AID 1347048; calls by dose curve; note: nearly all actives have a fitted effect of over 60% in size
# Target sequence (P16066 whole entry, looked up): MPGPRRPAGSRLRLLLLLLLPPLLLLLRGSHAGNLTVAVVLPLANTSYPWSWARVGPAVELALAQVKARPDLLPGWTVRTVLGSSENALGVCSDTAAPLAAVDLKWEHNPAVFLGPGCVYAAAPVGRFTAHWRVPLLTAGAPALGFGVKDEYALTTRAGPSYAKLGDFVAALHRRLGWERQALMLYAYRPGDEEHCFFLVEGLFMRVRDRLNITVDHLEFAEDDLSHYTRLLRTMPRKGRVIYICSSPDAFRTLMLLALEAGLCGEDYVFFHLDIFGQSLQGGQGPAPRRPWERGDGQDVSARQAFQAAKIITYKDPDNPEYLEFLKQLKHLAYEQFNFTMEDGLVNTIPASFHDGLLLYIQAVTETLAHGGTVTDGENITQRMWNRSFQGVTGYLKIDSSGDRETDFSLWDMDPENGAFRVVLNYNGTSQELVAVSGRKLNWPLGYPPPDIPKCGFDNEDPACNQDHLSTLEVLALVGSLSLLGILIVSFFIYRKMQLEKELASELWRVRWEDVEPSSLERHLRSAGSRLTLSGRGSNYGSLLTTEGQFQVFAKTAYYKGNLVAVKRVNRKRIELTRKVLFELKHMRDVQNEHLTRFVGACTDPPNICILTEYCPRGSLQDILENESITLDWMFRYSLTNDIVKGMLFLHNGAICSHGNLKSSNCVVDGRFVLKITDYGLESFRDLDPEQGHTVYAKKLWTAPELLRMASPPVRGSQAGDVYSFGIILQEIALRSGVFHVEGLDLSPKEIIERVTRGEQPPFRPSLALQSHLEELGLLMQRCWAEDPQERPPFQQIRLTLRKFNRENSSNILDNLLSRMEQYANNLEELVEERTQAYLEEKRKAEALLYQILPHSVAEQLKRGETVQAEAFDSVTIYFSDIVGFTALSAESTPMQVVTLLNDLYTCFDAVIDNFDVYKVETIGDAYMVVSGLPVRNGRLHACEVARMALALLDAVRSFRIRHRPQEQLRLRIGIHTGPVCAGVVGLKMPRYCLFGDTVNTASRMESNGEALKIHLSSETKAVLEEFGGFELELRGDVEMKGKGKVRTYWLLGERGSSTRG
#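 HEK293 cells stably expressing human Npr1 and cGMP GloSensor pGS-40F, loaded 2 h with 2% GloSensor reagent, given compound 30 min at room temperature. Luminescence read before and 20 min after 0.1 nM hNppA.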
# Hits are given with their value; – = inactive; ? = inconclusive; · = no result shown; ! = not confirmed by another sample. Rows were chosen to be rich in hits. Some 10% of all compounds tested hit in one or more screens of this group. Unless noted, calls come from the whole dose curve; as a rule, active = well fitted curve in the direction sought with a large enough effect; inconclusive = small, poorly fitted or top-dose-only effect, or another doubt; inactive = no such curve, though single readings can be large; an effect the other way counts as inactive or inconclusive.
SMILES,GPT2 inhibitor,HEK cytotox,FLuc inh,3T3 cytotox,hNpr1 antagonist
CCCC(O)CN1CCC(=O)N(CC)Cc2ccccc21 (centres undefined),·,?,·,–,·
COC(=O)c1ccc2nc(C[C@@H]3C[C@@H](C(C)C)[C@H](CNC(=O)CN(C)C)C=C3C)[nH]c2c1,–,35.5µM,–,?,–
Nc1nc(OCc2cc(Br)cs2)c2[nH]cnc2n1,–,·,·,·,·
O=C(CCn1cnnn1)N1CC(c2noc(C3CCCN3CC3CC3)n2)C1 (centres undefined),–,–,–,–,–
CC1=C[C@@H](CNC(=O)Nc2ccccc2)[C@H](C(C)C)C[C@H]1Cc1nnc(-c2ccncc2)o1,–,22µM,–,?,?
Cc1ccc(C(=O)N2CCCC2C(=O)N2CCC(N3CCOCC3=O)CC2)cc1 (centres undefined),–,–,·,–,·
COc1cccc(C(=O)N2CCOc3ccc(CN4CCc5ccccc5C4)cc3C2)c1,–,45µM,–,?,–
CSc1cccc(NC(=O)Cn2c(-c3ccc(Cl)cc3)nc(C)c(CCO)c2=O)c1,–,31.6µM,–,–,–
CC(C)Oc1ccc(C(=O)N2CCC3(CC2)C(=O)N(C)c2ccccc23)cc1,–,?,–,–,–
Cc1noc(C)c1-c1cc2cc(CO)oc2c(NCC2CCOCC2)n1,–,?,–,22.4µM,–
COC(=O)[C@@H](C)NC(=O)[C@@H]1CN(C(=O)c2cccc(F)c2)CCN1C(C)=O,–,–,–,–,–
COc1ccc(NC(=O)c2ccc(CN3C(=O)NC4(CCOCC4)C3=O)cc2)cc1,–,–,28µM,–,–
COc1ncccc1-c1cnc2[nH]cc(CC(=O)NC3CCOCC3)c2c1,–,?,–,?,–
c1ccc(-c2nc3c(c(NCC4OCCc5ccccc54)n2)CCNC3)nc1 (centres undefined),–,?,?,40µM,–
O=Cc1ccc(-c2cccc(O)c2)cc1,–,?,·,?,·
O=C(C[C@@H]1CCNC[C@@H]1Cc1cc(CSc2ccccc2)on1)NCc1cccs1,–,?,–,?,–
CC(=O)N1CCNc2cc(-c3ccc(Oc4ccccc4)cc3)ncc2C1,–,70.8µM,20µM,?,–
Cc1cc(Cn2cc3c4c(cccc42)[C@H](CC(C)C)N[C@H](C(=O)NCCN(C)C)C3)no1,–,35µM,–,22µM,–
Cc1ccc(-c2cc(C(=O)NCc3ccc(C(F)(F)F)cc3)c3cnn(C)c3n2)c(C)c1,–,35.5µM,·,?,·
Cc1nc(CN2C[C@H](C(=O)Nc3ccc(F)cc3)C[C@@H]2c2ccc(F)cc2)cs1,–,100µM,–,100µM,–
O=C(NCCOc1ccccc1)c1nc2c(o1)CCN(Cc1cc(F)ccc1F)CC2,–,?,–,?,–
CC(=O)Nc1cccc(-c2ncc3c(n2)OCCN(c2ccccc2)C3=O)c1,–,–,28.2µM,17.8µM,–
COc1ccc(CCNC(=O)c2cc(-c3cccnc3)nc3c2cnn3C)cc1,–,?,·,?,·
O=C(c1ccco1)N1CCCC(CCc2cccc(F)c2)C1 (centres undefined),–,79µM,–,?,–
O=C(Nc1ccc(Cl)cc1)N1CCCC(C(=O)N2CCC(N3CCCC3=O)CC2)C1 (centres undefined),–,–,·,–,·
SMILES,GPT2 inhibitor,HEK cytotox,FLuc inh,3T3 cytotox,hNpr1 antagonist
O[C@H]1CN[C@H](c2nc(-c3ccc(OC(F)(F)F)cc3)no2)C1,–,?,32µM,–,–
CCN1Cc2cc(F)ccc2N(C[C@@H](O)COCc2ccccc2)CCC1=O,·,?,·,–,·
COCCOCc1nc(C2CCCN2C(=O)NCc2ccc(OC)cc2)no1 (centres undefined),–,–,·,–,·
O=C(NC1CC1)c1cn2cc(-c3ccc(F)cc3)sc2n1,–,?,·,?,·
Cc1cccc(OCC(=O)N2CCC(n3cc(-c4nc(-c5ccccc5)no4)nn3)C2)c1 (centres undefined),–,10µM,?,13µM,–
Cc1cccc2c1nc1n2[C@@H](CNCc2ccc(C#N)cc2)COC1,–,?,–,?,?
O=C(NCCC1=CCCCC1)c1cc2n(n1)CC(c1ccc(Cl)cc1)OC2 (centres undefined),?,45µM,–,?,?
COCCNc1cc(-c2cncc(C(=O)N3CCOCC3)n2)c2cc[nH]c2n1,–,–,–,–,–
O=C(Nc1cnc(-c2cccc(Cl)c2)nc1)c1ccccc1F,–,–,1µM,–,–
CCC(=O)NC[C@H]1Cn2cc(-c3ccc(OC)cc3)nc2CO1,–,–,63µM,–,–
Cc1cc(Cl)ccc1-c1ccccc1C=O,–,?,·,112µM,·
COc1ccc(F)cc1-c1ccc(CN2CCCCC2C(=O)NC(C)CCc2ccccc2)cc1 (centres undefined),·,25µM,·,?,·
Cc1cccc(-n2nc(C)c(CCC(=O)N3CCOCC3)c2Oc2ccccc2C)c1,–,?,–,?,–
Cc1ccc(OCCC2CCN(C(=O)CCn3nc(C)cc3C)C2)cc1 (centres undefined),–,50µM,–,?,?
Cc1ccc(Nc2ccnc(N3CCC(C(=O)N4CCC(Cc5ccccc5)CC4)CC3)n2)cc1,–,35.5µM,·,?,·
CC(=O)NC1(C)CCCN(Cc2ccc(Oc3ccccc3)cc2)C1 (centres undefined),–,?,?,?,–
CC1CCN(c2ccc(CNC(=O)c3ccc4c(c3)C(O)CCCCCN4C)cc2)CC1 (centres undefined),–,?,–,40µM,–
Cn1cccc1CN1CC(F)(F)C[C@H]1c1nnc(C2CC2)o1,–,–,–,–,–
Cc1nn(-c2ccccc2)c2c1C(C1CC1)N(C1CCN(CC3CCCCC3)CC1)C2=O (centres undefined),·,–,·,–,·
COCCCn1c(C)cnc1C1CCN(Cc2ccc(F)cc2F)C1 (centres undefined),–,–,–,–,–
CCCCn1c(=O)c(C(=O)NCc2ccccn2)nc2cccnc21,–,–,·,?,·
Cc1ccc(S(=O)(=O)N2CCC(CCC(=O)NCc3cccc(F)c3)CC2)cc1,–,?,·,?,·
COc1ccc(NC(=O)Nc2ccc(C)n(CC(=O)Nc3ccc(C)c(C)c3)c2=O)cc1,–,?,0.71µM,–,–
Cn1cc(CN2CCCC23CCN(c2ncccn2)CC3)c(-c2ccccc2)n1,–,–,–,–,–
O=C(NCCc1ccccc1)C1CCN(Cc2ccccc2-c2ccccc2F)CC1,·,?,·,–,·
Cc1c(-c2ccc(F)cc2)[nH]c2ccc(CNC(=O)c3n[nH]c4c3CCCC4)cc12,–,?,15.8µM,31.6µM,15.8µM
O=C(c1ccc(F)cc1)N1CCC2(C1)C(=O)N(CCc1ccccc1)c1ccccc12 (centres undefined),–,40µM!,–,?,–
O=C(Cc1c[nH]c2ncc(-c3cn[nH]c3)cc12)NCc1cccnc1,–,–,–,?,–

# High-throughput results from PubChem BioAssay.
